Experimental data published in PubChem BioAssay AID374 (University of Pittsburgh Molecular Library Screening Center, 2006).
Screen size: about 65,000 compounds; about 100 (0.15%) were called active. This is one part of a sample in which actives are shown more often than they occur.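 Rule for the calls: active = inhibition above about 50% (limit read from the data); inconclusive = inhibition over screen mean plus 3 SD, below that limit; inactive = the rest.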

The molecules below were run against Dual specificity protein phosphatase 1 (Homo sapiens) (UniProt P28562) (assay: MKP-1 phosphatase inhibitors, primary screen, biochemical, in vitro (AID 374;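 note: 0% = DMSO max control wells and 100% = wells with enzyme stopped by NaOH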)). Details: recombinant MKP-1, OMFP hydrolysis fluorescence; active compounds read high;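 compounds tested at a single concentration somewhere between 10 and 100 µM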.
Sequence of Dual specificity protein phosphatase 1 (Homo sapiens) (P28562 whole entry, looked up): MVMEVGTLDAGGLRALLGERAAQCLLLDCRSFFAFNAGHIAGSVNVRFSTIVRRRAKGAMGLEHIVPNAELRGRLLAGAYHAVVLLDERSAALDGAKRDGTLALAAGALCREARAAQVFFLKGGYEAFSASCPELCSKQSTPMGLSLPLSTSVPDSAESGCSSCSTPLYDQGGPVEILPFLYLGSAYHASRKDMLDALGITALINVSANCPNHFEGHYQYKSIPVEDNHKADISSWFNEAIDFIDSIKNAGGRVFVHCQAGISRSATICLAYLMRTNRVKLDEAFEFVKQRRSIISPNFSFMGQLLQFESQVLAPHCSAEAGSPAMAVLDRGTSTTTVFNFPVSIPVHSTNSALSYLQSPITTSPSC

inhibition, active:
CCCCNC(=O)CSc1nnc(-c2ccco2)n1C 93.8%
O=C1c2cccnc2C(Nc2ccc(S(=O)(=O)N3CCCCCC3)cc2)N1Cc1ccccc1 (stereo not drawn) 51.4%
COC(=O)C1=C(C)NC2=C(C(=O)c3ccccc32)C1c1ccc(-c2ccc(C(=O)O)cc2)o1 (stereo not drawn) 56%
CCc1ccc(NC(=O)CSc2nc3ccccc3c(=O)n2CCN2CCOCC2)cc1 52.5%

inhibition, inactive:
CCc1nc(C)cn1S(=O)(=O)c1cc(OC)c(C)cc1C -31.2%
C=CCn1c(COc2ccccc2F)nnc1SCC(=O)N1CC(=O)Nc2ccccc21 2.2%
CCOc1cccc(NC(=O)C2CCCN(S(=O)(=O)c3ccc(OC)cc3)C2)c1 (stereo not drawn) -15.6%
CCOc1ccc(NC(=O)Nc2ccc(N(C)C(C)=O)cc2)cc1 6.8%
COc1ccccc1Nc1nc(N)nc(CN(C)C2CCCCC2)n1 -2.91%
CC(C)(C)n1c(=O)[nH]c2c(c1=O)CCC2 21.8%
CCOC(=O)C1=C(CC)Nc2ccccc2N=C1NC(=O)c1cccc(S(=O)(=O)N2CCCC2)c1 17.2%
O=C(Nc1ccc(S(=O)(=O)N2CCCCC2)cc1)c1cnccn1 -0.35%
CN(C)CCCn1c(N)c(C#N)c2nc(C#N)c(C#N)nc21 2.01%
O=C(CSc1nnc(-c2ccco2)n1-c1ccccc1)NCCc1ccccc1 -9.86%
O=C(c1ccco1)N1CCN(CC(=O)N(C2CCCCC2)C2CCS(=O)(=O)C2)CC1 (stereo not drawn) 8.56%
CC(=NC1CCN(Cc2ccccc2)CC1)c1c(O)[nH]c(=O)[nH]c1=O -4.49%
O=C(O)CSCNC(=O)CC12CC3CC(CC(C3)C1)C2 -17.4%
CCCCn1c(SCC(=O)NCC2CCCO2)nc2ccc(N3CCOCC3)cc2c1=O (stereo not drawn) 20.6%
COc1ccccc1N1CCN(C(=O)CSc2nnc(-c3ccoc3C)o2)CC1 2.49%
Cc1ccc(-n2nc3c(c2NC(=O)c2ccc4c(c2)OCO4)CSC3)c(C)c1 28.8%
CCOC(=O)c1cc2c(n(-c3ccc(C)cc3)c1=O)CCCC2=O 3.58%
Cn1cc(S(=O)(=O)N2CCC(Cc3ccccc3)CC2)c(=O)n(C)c1=O 13.6%
COC(=O)C1=C(C)NC(=O)NC1/C=C/c1ccccc1 (stereo not drawn) -8.21%
Cc1cc(C)c(NC(=O)CS(=O)CC(=O)Nc2cccnc2)c(C)c1 (stereo not drawn) -12.3%
CCn1c(SCC(=O)Nc2cc(C)c(Cl)cc2OC)nnc1-c1ccco1 13%
COc1ccc(C(c2nnnn2Cc2cccs2)N2CCN(c3ccccc3)CC2)cc1OC (stereo not drawn) -17.2%
COc1ccc(S(=O)(=O)N2CCCC2)c(C)c1C 2.42%
CCN(CC(=O)Nc1ccc2c(c1)OCCO2)Cc1cc(=O)oc2cc(C)c(C)cc12 12.7%
CCOC(=O)CSc1nnc(-c2ccco2)n1C -29.8%
NC(=O)CSc1oc(-c2cccs2)nc1S(=O)(=O)c1ccccc1 6.79%
COC(=O)C(C)n1cnc2c(nnn2-c2cccc(Cl)c2)c1=O (stereo not drawn) -3.96%
CCC(=O)c1cc2c(cc1NC(=O)c1cccs1)OCCO2 1.58%
Cc1nn(CC(=O)Nc2ccc3c(c2)nc(CN2CCCCC2)n3C)c(=O)c2ccccc12 21.5%
CCN1C(=O)CS/C1=N\c1nccs1 2.24%
CCCC(=O)Nc1c(O)c2ccccc2[nH]c1=O 24%
CCOC(=O)CN1C(=O)C(O)(CC(=O)c2ccccn2)c2ccccc21 (stereo not drawn) -1.14%
S=C1SCN(CCN2CCOCC2)CN1Cc1ccccc1 22.5%
O=S1(=O)CC(NCc2ccccc2)C(Nc2ccc(Cl)cc2)C1 (stereo not drawn) -10.7%
COc1ccc(-n2ncc3c(N4CCc5ccccc54)ncnc32)cc1 -0.04%
CC/C(=N\O)C(C)(C)/[N+]([O-])=C/c1ccc(Br)cc1 4.53%
CC(CN1CCCCC1)OC(=O)c1ccccc1Cl (stereo not drawn) -18.9%
O=C(CCC(=O)N1CCN(S(=O)(=O)c2ccccc2)CC1)NC1CCCc2ccccc21 (stereo not drawn) 28.7%
O=C(NCCN1CCOCC1)c1ccc2c(c1)ncn2C1CCCC1 -1.23%
O=S(=O)(NCCOc1cccc2cccnc12)c1ccc(F)cc1 -4.61%
O=c1cc(CO)oc(CN2CCC(Cc3ccccc3)CC2)c1O 8.32%
CC(C)C[C@H](NC(=O)Nc1cccc(C(F)(F)F)c1)C(=O)O -11.4%
CCOC(=O)N1CCN(C(=O)c2ccc(CN(c3ccc(C)c(C)c3)S(C)(=O)=O)cc2)CC1 6.83%
CCOc1ccc(OCc2ccc(C(=O)Nc3cccc(C)n3)o2)cc1 -1.14%
Nc1ncc(-c2cc3ccccc3oc2=O)s1 -7.46%
CCOC(=O)C1CCN(C(=O)CSc2cc(=O)n(C)c3ccccc23)CC1 3.52%
COC(=O)c1ccc(NC(=O)CSc2nnc(-c3ccncc3)n2C)cc1 -30.5%
CC(=O)Nc1cc2ccc(OC(C)=O)cc2oc1=O 1.98%
COc1cccc(-n2c(Cc3cc(=O)[nH]c(=O)[nH]3)nnc2SCC(=O)Nc2ccccc2)c1 6.14%
O=C(NCC(F)(F)F)Nc1nnc(C(F)(F)F)s1 -9.86%
CCOc1cc(-c2conc2N)cc(OCC)c1OCC 0.9%
COc1cc(Br)cc(/C=N/c2ncn[nH]2)c1O -1.54%
O=C(Nc1cnccn1)c1cccnc1 35.7%
CC(C)=C(NC(=O)c1ccco1)C(=O)NCCc1nc2ccccc2[nH]1 -31.3%
